Where two headings read alike, the source gives them in different places. Out of some 13,000 compounds screened, about 3,200 (25%) showed an effect of 50% or more. The list shows a part of the results.
System: P. falciparum stage V gametocytes
Parameters: BacTiter-Glo ATP luminescence viability of purified stage V gametocytes in 384-well plates, per cent inhibition versus DMSO
Settings: 48 h, 5 µM, inhibitor

Row | SMILES | % Inhibition [%] | % Inhibition (% Inhibition) [%]
1 | Clc1ccc2c(N3CCN(CCN4CCN(c5ccnc6cc(Cl)ccc56)CC4)CC3)ccnc2c1 [TCMDC-125557] | -4.056 | –
2 | Nc1cccc(-c2ccc3ccnc(N)c3c2)c1 [TCMDC-136762] | 21.07 | –
3 | Cc1ccc(S(=O)(=O)n2nccc2-c2c(-c3ccc(Cl)cc3)noc2C)cc1 [TCMDC-124500] | 65.37 | –
4 | COc1ccc(CCNCCCCCCNCCCc2ccc(Cl)cc2)cc1OC [TCMDC-131280] | 105.1 | –
5 | Nc1nc(F)nc2nc[nH]c12 [TCMDC-124283] | 4.967 | –
6 | CN1CCCN(c2ccnc3cc4c(cc23)N(C(=O)c2ccc(C(F)(F)F)cc2)CC4)CC1 [TCMDC-140243] | 67.52 | –
7 | O=C1CC(C(=O)Nc2cccc(-c3cccc(-c4nc5ccccc5[nH]4)c3)c2)c2ccccc2N1 (stereo not drawn) [TCMDC-137096] | 26.75 | –
8 | CN1CCN(CCCN(Cc2ccc(-c3ccc(CNCCc4ccccc4)cc3)cc2)C(=O)c2cccs2)CC1 [TCMDC-140752] | 86.87 | –
9 | Cc1cc(NC(=O)NCCN2CCC(NC(=O)c3cccc(Br)c3)C2)c2ccccc2n1 (stereo not drawn) [TCMDC-136175] | 92.91 | –
10 | CC(C)c1ccc(NC(=O)c2cccc(CN3CCCN(Cc4cccc(O)c4)CC3)c2)cc1 [TCMDC-135976] | -1.635 | –
11 | CN(C)c1ccc(CN2CCC(NC(=O)c3ccc(-c4ccccc4F)s3)CC2)cc1 [TCMDC-134326] | -40.45 | –
12 | CC(Oc1ccc(Cl)cc1)C(=O)NCCC1CCN(CCCCCNC(=O)/C=C/c2ccc(Cl)c(Cl)c2)CC1 (stereo not drawn) [TCMDC-140003] | 96.79 | –
13 | CCCCCCCn1c(=O)c(C(=O)Nc2c(C)cccc2C)c(O)c2ccccc21 [TCMDC-124465] | 13.41 | –
14 | Cc1nc2ccccc2n1C1CC2CCC(C1)N2Cc1nccn1-c1ccccc1 (stereo not shown) [TCMDC-134167] | -3.664 | –
15 | O=C(NC1CCN(Cc2ccc3c(c2)OCCO3)CC1)c1ccc(-c2cccc(Cl)c2)s1 [TCMDC-134338] | 2.147 | –
16 | O=c1cc(NCCNCc2cccc(-c3ccccc3)c2)[nH]c2ccccc12 [TCMDC-139376] | 20.69 | –
17 | CCCSc1nc2c(c(=O)n1Cc1ccco1)C1(CCCCC1)Cc1ccccc1-2 [TCMDC-123897] | -0.1623 | –
18 | CCC(=O)c1ccc(-c2ccc(=O)n(CC(=O)N(CCN(CC)CC)Cc3ccc(-c4ccc(C(F)(F)F)cc4)cc3)n2)cc1 [TCMDC-141574] | 82.08 | –
19 | CC(=O)Nc1ccc(OCCN(CC(C)(C)C)c2ccc(C#N)c(C(F)(F)F)c2)c(Cl)c1 [TCMDC-132786] | 66.46 | –
20 | Cc1cc(N[C@@H](Cc2ccccc2)C(=O)NCCOc2ccccc2)nc(NCC2CCCCC2)n1 [TCMDC-134933] | -5.307 | –
21 | Nc1ccc2nc(C=Cc3ccc(Cl)cc3)[nH]c2c1 [TCMDC-123608] | -19.77 | –
22 | CC1(CCN2CCC(c3c[nH]c4cnccc34)CC2)CCCc2c(Br)cccc2C1=O (stereo not shown) [TCMDC-141171] | 95.16 | –

Row | SMILES | % Inhibition [%] | % Inhibition (% Inhibition) [%]
23 | CSc1ccc(NC(=O)Nc2cc(C)nc3ccccc23)cc1Br [TCMDC-139874] | -51.95 | –
24 | CC(C)(Oc1ccc(Cl)cc1)C(=O)NCCC1CCN(CCCCCNC(=O)/C=C/c2ccc(Cl)c(Cl)c2)CC1 [TCMDC-140004] | 87.45 | –
25 | COc1cc(/C=C/C(=O)NCC(CCNc2cc(=O)c3ccccc3[nH]2)NCc2cc(Br)cc(Br)c2)cc(OC)c1 (stereo not shown) [TCMDC-140217] | -26.95 | –
26 | C=CC[C@H](C[C@H](O)[C@H](Cc1ccccc1)NC(=O)c1ccc(-n2cccn2)cc1)C(=O)NC1CCCCC1 [TCMDC-141420] | 10.16 | –
27 | O=C1c2ccccc2C(=O)N1c1ccc(S(=O)(=O)N2CCOCC2)cc1 [TCMDC-125740] | 8.047 | –
28 | CN1CC=C(c2csc3ccc(NC(=O)Nc4ccc(-c5ccncc5)c5ccccc45)cc23)CC1 [TCMDC-139225] | 89.24 | –
29 | Cc1nc(Nc2cc(Cl)ccc2O)nc(Nc2cc(Cl)ccc2O)c1[N+](=O)[O-] [TCMDC-125765] | -25.8 | –
30 | O=C(Nc1ccc(Br)c(C(F)(F)F)c1)c1cccc([N+](=O)[O-])c1 [TCMDC-123520] | -21.49 | –
31 | CC(=O)Nc1ccc(C(=O)N2CCN(c3ccnc4cc(Cl)ccc34)CC2)cc1 [TCMDC-133574] | -9.196 | –
32 | Cc1ccc(OCCCCONC(=O)c2ccccc2)cc1 [TCMDC-131756] | 2.332 | –
33 | CC(C(=O)Nc1ccc(Br)cc1Br)N1CCN(C(=O)c2ccco2)CC1 (stereo not shown) [TCMDC-124879] | -7.948 | –
34 | CC(C)CNCc1cccc(-c2cccc(CN(CCCN3CCN(C)CC3)C(=O)CCC3CCCC3)c2)c1 [TCMDC-140554] | 109.3 | –
35 | CCCNCc1ccc(-c2ccc(CN(CCOC)C(=O)c3ccccc3)cc2)nc1 [TCMDC-141540] | 44.11 | –
36 | O=C(/C=C/c1ccc(Cl)c(Cl)c1)NCCCCCN1CCC(NC(=O)c2ccc3ccccc3c2)CC1 [TCMDC-135869] | -22.99 | –
37 | O=C(Nc1cccc(-c2ccc(-c3nc4ccccc4[nH]3)cc2)c1)c1csnn1 [TCMDC-136901] | -10.17 | –
38 | Cc1cc(N[C@@H](Cc2ccccc2)C(=O)NCc2cccc(F)c2)nc(NCCc2cccnc2)n1 [TCMDC-134817] | 63.38 | –
39 | CCCCCCCN1CC[C@@H](CCCc2ccnc3ccc(OCCC4CCNCC4)cc23)[C@@H](CC)C1 [TCMDC-139819] | 116.4 | –
40 | CCc1nc2nc(C)cc(Nc3ccc4c(c3)OCCO4)n2n1 [TCMDC-125299] | -0.3909 | –
41 | CN(C)CCNc1ncnc2c1[nH]c1ccc(Cl)cc12 [TCMDC-124582] | 1.888 | –
42 | CCN(CC)CCN(Cc1ccc(-c2ccc(C(F)(F)F)cc2)cc1)C(=O)Cn1cc(Cc2cnn(C)c2)c(=O)n2nc(-c3ccccc3)cc12 [TCMDC-140690] | 119.2 | –
43 | COc1cc2c(cc1OCCN1CCC(N3CCCCC3)CC1)N(C(=O)/C=C/c1ccccc1Cl)CC2 [TCMDC-140770] | 68.26 | –
44 | Cc1cccc2nc(-c3ccc(-c4cccc(NC(=O)CCc5c[nH]cn5)c4)s3)[nH]c12 [TCMDC-132161] | 5.175 | –

Row | SMILES | % Inhibition [%] | % Inhibition (% Inhibition) [%]
45 | COC(=O)c1cc(NC(=O)Nc2ccc(Cn3ncc(N4CCCNCC4)c(Cl)c3=O)cc2)cc(C(=O)OC)c1 [TCMDC-133324] | 3.06 | –
46 | O=C(Nc1ccc(-c2ccccc2)cc1)Nc1ccc2c(c1)CCNCC2 [TCMDC-133729] | 60.87 | –
47 | CC(=O)Nc1ccc(COc2ccc(Nc3ccnc4cc(-c5ccccn5)ccc34)cc2)cc1 [TCMDC-138206] | 116.6 | –
48 | CC(C)c1ccc(NC(=O)c2ccc(C(=O)NC3CCN(Cc4ccsc4)C3)cc2)cc1 (stereo not shown) [TCMDC-136745] | -11.55 | –
49 | CN(Cc1ccncc1)C(Cc1ccccc1)C1CCN(Cc2ccc(O)c(Cl)c2)CC1 (stereo not drawn) [TCMDC-124648] | -12.77 | –
50 | COCCNCc1cccc(-c2ccc(CNC3CCN(Cc4ccccc4)CC3)cc2)c1 [TCMDC-140489] | 85.27 | –
51 | CCOc1c(C)cc(C(F)(F)F)cc1CNCCCNc1cc(=O)c2ccccc2[nH]1 [TCMDC-141046] | -34.36 | –
52 | Cc1cc(NCCC(=O)Nc2ccccc2)nc(NCc2ccccc2C)n1 [TCMDC-134901] | 2.536 | –
53 | COc1ccc2nccc([C@@H](O)CN3CCC(NC(=O)c4ccc(Cl)c(OC)c4)CC3)c2c1 [TCMDC-141113] | -17.86 | –
54 | COc1ccc(CCN(C)CCc2ccc(NC(=O)c3cccc4c(=O)c5ccccc5sc34)cc2)cc1 [TCMDC-131965] | 45.76 | –
55 | CCc1cc(OC)ccc1C1CCN(CCCCNC(=O)c2ccc(NC(=O)c3ccc(Cl)cc3)cc2)CC1 [TCMDC-138360] | -6.372 | –
56 | COc1cc(NC(=O)/C=C/c2ccccc2OC(F)(F)F)cc(OCCN2CCC(O)(c3ccccc3)CC2)c1 [TCMDC-140935] | -5.416 | –
57 | CCCCCCCN(Cc1ccc(OC(C)(C)C(=O)OCC)cc1)C(=O)Nc1ccc(Cl)cc1OCC [TCMDC-131919] | 74.71 | –
58 | Cc1cccc(C(=O)Nc2ccc(N3CCCN(Cc4cccc(O)c4)CC3)cc2)c1 [TCMDC-134958] | -89.08 | –
59 | CN1CCN(C(=O)CN2CCC3(CCC2=O)NC(=O)c2ccccc2O3)CC1 (stereo not shown) [TCMDC-125378] | -32.42 | –
60 | N#Cc1ccc(N2CCN(Cc3ccc(-c4ccc(-c5nc6cc(C(F)(F)F)ccc6[nH]5)s4)cc3)CC2)nc1.O=C(O)C(F)(F)F [TCMDC-133110] | -11.35 | –
61 | c1ccc2c(CNCCCN3CCN(CCCNCc4c5ccccc5cc5ccccc45)CC3)c3ccccc3cc2c1 [TCMDC-137909] | 115.6 | –
62 | COc1cc(Cc2cnc(N)nc2N)cc(OCCCN2C(=O)c3ccccc3C2=O)c1OC [TCMDC-137365] | 18.85 | –
63 | N=c1n(Cc2ccccc2)c2ccccc2n1CC(O)c1ccc(Cl)c(Cl)c1 (stereo not drawn) [TCMDC-124061] | 50.12 | –
64 | CCOc1ccc2nccc([C@@H](O)[C@@H]3C[C@@H]4CCN3C[C@@H]4CC)c2c1 [TCMDC-125547] | – | -52.19
